Bioassay records (PubChem BioAssay)
LMNA splice mod: qHTS Assay for Modulators of Lamin A Splicing | HeLa LMNA splicing GFP/RFP minigene ratio, 48 h | Potency, µM (highest dose often 46.1 µM), for inactives: at the top dose ratio change, negative = inhibition, actives largely listed as inhibitors | 200,000 compounds, 0.01% hits | AID 1487, 2009; active means well fitted inhibition curve with a large enough effect in the signal ratio, with a control signal flat, not every such curve was filed as active; inconclusive means small, poorly fitted or top-dose-only effect, or effect the other way, or a change in a side signal; the % refers to the signal ratio; further: potency means the concentration at half of the fitted maximal effect; on the % scale 0 is the no-effect control and ±100 the full control effect
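Read-out is the ratio of GFP to DsRed2 object intensity, acquired by 488 nm laser-scanning cytometry on HeLa lamin A-EGFP minigene reporter cells. Compound incubation 48 hrs at 37 °C in Opti-MEM with 2% FBS; DMSO 0.5% final.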
miR-21 reporter: qHTS Assay for Modulators of miRNAs and/orActivators of miR-21. HeLa miR-21 FLuc reporter, luciferase, 48 h. Potency, µM (series often up to 38.3 µM), for the others: at the highest dose activity change, positive = activation, hits mostly activators. 340,000 tested, under 10 active. AID 2288, 2010;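 further: % of control where 0% means no effect; miR-21 action dims this reporter so a rising signal means less miR-21 action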
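HeLa miR-21-FLuc reporter line, endogenous miR-21; 2000 cells/well in DMEM/10% FBS; compound titration up to ~40uM final, 48 h, 37 degree Celsius; luciferase detection reagent, 15 min lysis, CCD luminescence.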
G9a block: qHTS Assay for Inhibitors of Histone Lysine Methyltransferase G9a | Histone-lysine N-methyltransferase EHMT2 (Homo sapiens), Q96KQ7 | G9a H3K9 monomethylation, AlphaScreen, 2 h | 350,000 compounds, 8.8% hits | Potency, µM (titrated, usually from 102 µM), without a hit: at the highest dose activity, negative = inhibition, most hits filed as inhibitors; further: potency means the concentration at half of the fitted maximal effect; on the % scale 0 is the no-effect control and ±100 the full control effect; nearly all actives have a fitted effect of over 75% in size
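Using a bead-based AlphaScreen, monomethylated H3K9 product from 2 h room-temperature reactions (G9a 20 nM, peptide 500 nM, SAM 20 uM) was detected with 0.5 ug/mL rabbit anti-H3K9me1 antibody.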
JMJD2E inh: qHTS Assay for Inhibitors of Human Jumonji Domain Containing 2E (JMJD2E) | 230,000 compounds, 1.6% hits | Lysine-specific demethylase 4E (Homo sapiens), B2RXH2 | AID 2147, 2009 | JMJD2E catalytic domain, FDH-coupled NADH fluorescence (FDH is formaldehyde dehydrogenase) | Potency, µM (titrated, usually from 57.1 µM), inactives show at the highest dose activity change, negative = inhibition, most hits filed as inhibitors; active means well fitted inhibition curve with a large enough effect, not every such curve was filed as active; inconclusive means small, poorly fitted or top-dose-only effect, or another doubt; inactive means no such curve, though single readings can be large or run the other way;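 further: potency means the concentration at half of the fitted maximal effect; 0% = wells with enzyme and -100% = buffer wells without enzyme; nearly all actives have a fitted effect of over 50% in size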
ALDH1A1 block: qHTS Assay for Inhibitors of Aldehyde Dehydrogenase 1 (ALDH1A1); Potency, µM (highest dose often 75.3 µM), inactives show at the highest dose activity, negative = inhibition, hits mostly inhibitors; Aldehyde dehydrogenase 1A1 (Homo sapiens), P00352; 220,000 compounds, 7.3% hits; AID 1030, 2008; Purified ALDH1A1, NADH fluorescence, propionaldehyde substrate; active means well fitted inhibition curve with a large enough effect, not every such curve was filed as active; inconclusive means small, poorly fitted or top-dose-only effect, or another doubt; inactive means no such curve, though single readings can be large or run the other way;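 further: potency means the concentration at half of the fitted maximal effect; plate controls were no enzyme wells and a reference inhibitor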
Target sequence (P00352 whole entry, looked up): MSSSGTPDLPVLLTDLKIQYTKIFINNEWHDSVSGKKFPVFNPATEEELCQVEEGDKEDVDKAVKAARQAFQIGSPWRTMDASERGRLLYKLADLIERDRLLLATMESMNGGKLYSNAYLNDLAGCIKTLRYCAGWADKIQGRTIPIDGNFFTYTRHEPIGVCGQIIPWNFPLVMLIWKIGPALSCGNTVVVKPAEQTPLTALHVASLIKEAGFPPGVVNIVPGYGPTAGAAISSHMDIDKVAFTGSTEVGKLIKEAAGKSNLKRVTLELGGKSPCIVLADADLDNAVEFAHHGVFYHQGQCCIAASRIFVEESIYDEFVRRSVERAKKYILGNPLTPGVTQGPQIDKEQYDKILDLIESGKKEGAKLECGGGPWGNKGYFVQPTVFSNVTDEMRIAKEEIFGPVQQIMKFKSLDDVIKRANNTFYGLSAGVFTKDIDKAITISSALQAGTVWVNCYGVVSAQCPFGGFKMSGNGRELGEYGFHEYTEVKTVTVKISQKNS
Sfp inh: qHTS Assay for Inhibitors of Bacillus subtilis Sfp phosphopantetheinyl transferase (PPTase). 4'-phosphopantetheinyl transferase ffp (Bacillus subtilis), Q9F4F7. Biochemical Sfp PPTase activity, qHTS. Potency, µM, without a hit: largest response in the series, negative = inhibition, usual class: inhibitors. 310,000 compounds, 3.5% hits. AID 1490, 2009;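 further: the enzyme is Sfp with the accession as filed and its product quenches rhodamine fluorescence; potency means the concentration at half of the fitted maximal effect; 0% = enzyme reaction without inhibitor and -100% = no enzyme wells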
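Fluorescence-quenching assay: 15 nM Sfp-PPTase preincubated 15 min at room temperature with compound, then 5 uM rhodamine-CoA and 12.5 uM BHQ-2-labelled YbbR peptide added. Fluorescence (ex 525/em 598 nm) read at start and after 30 min; difference gives rate.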
* = called active by the depositor; ? = inconclusive; / = no result given; [ ] = remark or other dose. Most compounds without a hit are left out; they make up all but 13% or so of the library. Unless noted, the call rests on the fitted dose curve; in most records, active means well fitted curve in the direction sought with a large enough effect; inconclusive means small, poorly fitted or top-dose-only effect, or another doubt; inactive means no such curve, though single readings can be large; an effect the other way counts as inactive or inconclusive.

SMILES	LMNA splice mod	miR-21 reporter	G9a block	JMJD2E inh	ALDH1A1 block	Sfp inh
CN(C)C(CNc1ccc(S(C)(=O)=O)cc1[N+](=O)[O-])c1ccccc1 (stereo not given)	/	-3%	-9%	/	/	11%
Cc1ccc(-c2cc(-c3ccccc3Cl)c(C#N)c(N)n2)o1	12%	3%	?	?	?	11µM*
c1csc(C(c2nnnn2C2CCCCC2)N2CCCC3(CCCCC3)C2)c1 (stereo not given)	3%	-5%	-13%[59 µM]	6%	7.9µM*	5%
CC(C)(C)c1ccc(C(=O)Nn2cnnc2)cc1	/	-19%	-6%	/	/	8%
O=C(/C=C/c1ccco1)NCC1CCCO1 (stereo not given)	22%	-9%	/	-17%	22µM*	-70%
Cc1cc2c(cc1S(=O)(=O)CCC(=O)N1CCCC(C)C1)OCC(=O)N2 (stereo not given)	?	-28%	-31%[59 µM]	/	/	/
COc1ccc(CNCc2ccncc2)cc1OC	/	-3%	-9%	/	/	2%
Cc1nn(-c2ccc(N3CCOCC3)nn2)c(C)c1CCC(=O)NCc1ccccc1	?	-1%	-9%[59 µM]	/	/	12%
CCN(CC)CCN(C(=O)c1ccc2c(c1)CCCC2)c1nc2ccc(C)cc2s1	/	-16%	?	/	/	?
Cc1cccc2nc(COc3ccc(-c4ccccc4)cc3)cn12	?	-32%	10%	?	6%	45µM*
O=[N+]([O-])c1ccc(Cl)c(/C=N/N2CCN(C3c4ccccc4-c4ccccc43)CC2)c1	6%[0.0737 µM]	-2%	27%[0.501 µM]	19%	10%	-9%
CCOC(=O)c1ccc(NC(=O)c2c(NC(C)=O)sc3c2CCC(C)C3)cc1 (stereo not given)	/	-9%	?	/	/	/
COCC(=O)N1CCC2(CC1)CN(c1ccccc1)C2	/	/	-2%[12.7 µM]	/	-11%	-15%
Cc1ccc2nc(N(CCCN(C)C)C(=O)c3ccc(S(=O)(=O)N4CCc5ccccc5C4)cc3)sc2c1	/	24%	71µM*	/	/	50µM*
CN(C)CN1CSC(=S)N(CN(C)C)C1	/	/	/	/	4µM*	/
CC(O)c1cccc2cc(C(O)CNC(C)(C)C)oc12 (stereo not given)	/	/	/	/	/	7%
CC(Sc1cccc[n+]1[O-])C(=O)Nc1ccc(Oc2ccccc2)cc1 (stereo not given)	-20%[46 µM]	-5%	40µM*	6%	-6%	2%
CCOc1ccc(-c2c(C)nn3c(C)c(C(=O)NC(C)c4ccccc4)cnc23)cc1OCC (stereo not given)	8%[46 µM]	5%	-18%[59 µM]	/	/	/
COC(=O)c1ccc2c(=O)[nH]c(COC(=O)c3c(-c4ccccc4)noc3C)nc2c1	/	/	14%	/	/	/
COc1ccc(CCNC(=O)c2ccc(OC)c(OC)c2)cc1OC	/	-10%	?	/	/	20%
[O-][n+]1c(/C=C/c2ccccc2)ccc2ccccc21	/	-14%	8%	/	/	-2%
COc1ccc2[nH]c(=O)c(CNc3cccc(C)c3)cc2c1	?	-38%	?	0%	?	10µM*
c1ccc(Cn2c3ccccc3c3nnc(SCCN4CCCCC4)nc32)cc1	/	2%	-27%	1%	?	20%
CC1CCN(CC(=O)Nc2ccc(N3CCCCCC3)cc2)CC1	?	-4%	10µM*	22µM*	?	-27%
Cc1ccc(-c2nc(NC(=O)CSc3nnc4scc(-c5ccccc5)n34)ns2)cc1	/	-4%	?	?	/	35µM*
